Experimental findings from PubChem BioAssay (NCATS) are described below.

Experiment [1] deals with Cytochrome P450 1A2 (Homo sapiens) (UniProt P05177). In words: p450-cyp1a2 (AID 410; calls by dose curve; also: potency is read from the fitted curve at half-maximal effect;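 as to activity change, negative = inhibition: -100% = full effect of reference inhibitor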). The procedure, abridged:
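Luminescent readout of luciferin formed from Luciferin-ME by human CYP1A2; data normalized against complete inhibition by 57 uM furafylline. Enzyme 20nM, substrate 100uM at Km, 100mM KPO4 buffer, 60 min reaction at room temperature.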

Experiment [2] is described as follows: Stat Signaling Pathway (AID 446; active = well fitted curve in either direction with a large enough effect, not every such curve was filed as active;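 also: ME-180 cervical cancer cells given 40 pM IL-6 alongside compound; SIE-controlled beta-lactamase reporter measured as 460/530 nm FRET emission ratio; % is scaled to controls: 0 for no effect and ±100 for the full control effect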). The conditions noted are these: ME-180 SIE beta-lactamase reporter, IL-6 stimulated, 5 h; at 17.2 µM (top of the series) unless noted. The procedure, abridged: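 ME-180 cells carrying a SIE-driven beta-lactamase reporter are stimulated with 40 pM IL-6 for 5 h at 37C in the presence of compound. The 460/530 nm FRET substrate ratio is read after 2.5 h at RT. Data are normalised to 300 pM IL-6 and to 125 nM JAK inhibitor controls.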

The target in experiment [3] is Glucocorticoid receptor (Homo sapiens) (UniProt P04150). The experiment in a line: GR-GFP Redistribution (AID 450;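 active = compounds whose dose series gives a full or clear partial fitted curve of increased nuclear translocation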; also: potency is read from the fitted curve at half-maximal effect).
Sequence of Glucocorticoid receptor (Homo sapiens) (P04150 whole entry, looked up): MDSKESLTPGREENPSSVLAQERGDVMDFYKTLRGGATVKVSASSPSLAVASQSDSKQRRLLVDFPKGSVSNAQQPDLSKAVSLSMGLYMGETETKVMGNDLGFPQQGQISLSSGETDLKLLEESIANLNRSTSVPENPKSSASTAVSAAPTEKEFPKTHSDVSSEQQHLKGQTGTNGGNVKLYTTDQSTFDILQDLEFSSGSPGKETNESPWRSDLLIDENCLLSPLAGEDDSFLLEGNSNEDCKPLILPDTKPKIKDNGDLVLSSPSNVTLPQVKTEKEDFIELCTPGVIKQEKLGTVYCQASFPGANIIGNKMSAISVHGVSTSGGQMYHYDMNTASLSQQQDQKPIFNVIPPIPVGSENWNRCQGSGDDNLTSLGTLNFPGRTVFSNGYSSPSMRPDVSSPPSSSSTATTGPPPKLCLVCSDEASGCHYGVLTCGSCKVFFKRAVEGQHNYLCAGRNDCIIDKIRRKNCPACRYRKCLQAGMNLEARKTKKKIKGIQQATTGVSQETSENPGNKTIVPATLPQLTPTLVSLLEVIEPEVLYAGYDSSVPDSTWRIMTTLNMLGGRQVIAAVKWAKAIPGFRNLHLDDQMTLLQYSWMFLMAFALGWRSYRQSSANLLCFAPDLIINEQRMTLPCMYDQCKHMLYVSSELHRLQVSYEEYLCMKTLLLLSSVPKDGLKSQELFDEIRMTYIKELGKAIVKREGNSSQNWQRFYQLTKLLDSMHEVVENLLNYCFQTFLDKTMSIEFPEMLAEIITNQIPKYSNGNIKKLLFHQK
Experiment [4] has the same target. In words: GR-EFC Redistribution (AID 451; calls by dose curve; also: potency is read from the fitted curve at half-maximal effect). The conditions noted are these: CHO-K1 GR-EFC translocation, beta-gal luminescence, 2 h. The procedure, abridged:
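CHO-K1 cells expressing nuclear EA and GR-ED fragments of b-gal; compounds titrated up to 46 uM final, 2 h at 37 C. GR nuclear translocation read as complemented b-gal luminescence after 1 h RT detection.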

Experiment [5] has as its target Guanine nucleotide-binding protein G(i) subunit alpha-1 (Homo sapiens) (UniProt P63096). In words: qHTS Assay for Inhibitors of RGS12 GoLoco Motif Activity (Green Fluorophore) (AID 879).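 Also: 0% = labeled peptide with Gαi1 and full inhibition = labeled peptide alone without protein; negative values mean loss of peptide binding seen as reduced polarization.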 The procedure, abridged: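 Fluorescence polarization assay: 50 nM Gαi1 with 10 nM FITC-labeled RGS12 GoLoco peptide in 10 mM Tris pH 7.5, 150 mM NaCl, 0.1 mM GDP, 0.05% NP40, 10 min at room temperature with compound.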
In general terms: In qHTS, concentration-response curves come from the screen itself.

Experiment [6] deals with Cytochrome P450 3A4 (Homo sapiens) (UniProt P08684). The experiment in a line: qHTS Assay for Activators of Cytochrome P450 3A4 (AID 885). Also: nearly all actives have a fitted effect of over 65% in size. Also: potency is read from the fitted curve at half-maximal effect. The procedure, abridged: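 Human CYP3A4 (20 nM) with Luciferin-PPXE at 25 uM (its KM) in 200 mM KPO4; 10 min compound preincubation, then NADPH regeneration and 60 min reaction at RT. Luciferin read by luminescence; normalized to 57 uM ketoconazole full inhibition.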
Sequence of Cytochrome P450 3A4 (Homo sapiens) (P08684 whole entry, looked up): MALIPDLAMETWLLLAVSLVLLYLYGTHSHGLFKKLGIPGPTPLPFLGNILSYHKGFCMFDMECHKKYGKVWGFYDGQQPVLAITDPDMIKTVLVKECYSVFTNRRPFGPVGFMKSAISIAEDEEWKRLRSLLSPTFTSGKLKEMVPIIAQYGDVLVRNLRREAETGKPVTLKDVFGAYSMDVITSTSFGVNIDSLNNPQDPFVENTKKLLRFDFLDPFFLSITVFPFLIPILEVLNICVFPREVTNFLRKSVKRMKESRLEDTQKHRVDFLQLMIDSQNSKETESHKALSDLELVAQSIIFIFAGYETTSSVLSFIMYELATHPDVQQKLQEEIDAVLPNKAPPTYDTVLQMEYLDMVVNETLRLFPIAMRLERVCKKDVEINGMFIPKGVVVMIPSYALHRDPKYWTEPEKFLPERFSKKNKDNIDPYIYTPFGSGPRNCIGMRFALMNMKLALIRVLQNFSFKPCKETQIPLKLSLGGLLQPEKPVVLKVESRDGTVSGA

For experiment [7], the target named is Cytochrome P450 2D6 (Homo sapiens) (UniProt P10635). In words: qHTS Assay for Inhibitors and Substrates of Cytochrome P450 2D6 (AID 891). Also: potency is read from the fitted curve at half-maximal effect; nearly all actives have a fitted effect of over 60% in size. The procedure, abridged: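 Human CYP2D6 (5 nM) with 30 uM Luciferin-ME EGE (at Km) in 100 mM KPO4, compound preincubated 10 min, then NADPH regeneration system for 60 min at room temperature. Luciferin read by luminescence; normalized to 1.43 uM quinidine.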

In experiment [8] the target is Muscarinic acetylcholine receptor M1 (Rattus norvegicus) (UniProt P08482). In words: qHTS Assay for Antagonists of Acetylcholine Muscarinic M1 Receptor: Kinetic Measurement of Intracellular Calcium Response (AID 943). Also: potency is read from the fitted curve at half-maximal effect; nearly all actives have a fitted effect of over 75% in size. Summed up:
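Rat M1-CHO cells, 2000/well, overnight → Fluo-4 no-wash dye with probenecid, 1 h 37C → compound 10 min, room temp → basal read 6 s → carbachol EC80 (100 nM) → 4 min kinetic read; peak/basal.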

Experiment [9] has the same target. The experiment in a line: qHTS Assay for Antagonists of Acetylcholine Muscarinic M1 Receptor: Measurement of IP-One Response (AID 944). Also: potency is read from the fitted curve at half-maximal effect; nearly all actives have a fitted effect of over 75% in size. The procedure, abridged: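 M1-CHO (rat), 2000 cells/well, overnight recovery; cpd 10 min; carbachol EC80 (200 nM), 30 min, HEPES buffer + 50 mM LiCl pH 7.4; IP-One HTRF, Ex 337, Em 620/665 nm.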
Experiment [10] addresses Pyruvate kinase (Leishmania mexicana) (UniProt Q27686). In words: qHTS Validation Assay for Inhibitors of Leishmania Mexicana Pyruvate Kinase (AID 945).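 Also: 0% = DMSO only neutral control wells.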 Summed up:
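Mutant LmPYK (E451W), 0.2 nM, plus 0.5 mM PEP and 0.1 mM ADP in 50 mM imidazole pH 7.2 containing 0.01% Tween 20 and 0.05% BSA. Incubated 1 h at room temperature; luminescence via PKLight, normalized to DMSO.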

In experiment [11] the target is Pyruvate kinase PKM (Homo sapiens) (UniProt P14618). In words: qHTS Assay for Activators of Human Muscle Pyruvate Kinase (AID 954; active = well fitted curve in the direction sought with a large enough effect, not every such curve was filed as active;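 also: 0% = uninhibited enzyme and -100% = no enzyme or full thiadiazolimine inhibition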). Summed up:
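Purified human PKM2 (0.1 nM) with 0.5 mM PEP (Km) and 0.1 mM ADP in 50 mM imidazole pH 7.2, KCl, MgCl2, 1 h at room temperature; ATP formed read by coupled luciferase luminescence. Normalized to no-enzyme/110 uM thiadiazolimine inhibition; 0.3 nM enzyme column for activation.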

For experiment [12], the target named is Alpha-galactosidase A (Homo sapiens) (UniProt P06280). In words: Counterscreen for Glucocerebrosidase Inhibitors: qHTS Assay for Human alpha-Galactosidase at pH 4.5 (AID 992). Also: 0% is about no effect. Summed up:
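Human enzyme (2 nM) with 80 uM 4-methylumbelliferyl alpha-D-galactopyranoside in 50 mM citric acid, 0.005% Tween-20, pH 4.5, 20 min at room temperature. Compounds 0.7 nM–77 uM; fluorescence Ex 365/Em 440 after pH 10 stop; AC50 from Hill fits.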

Experiment [13] has as its target alpha-glucosidase (Oryza sativa, rice) (UniProt Q653V4). The experiment in a line: Counterscreen for Glucocerebrosidase Inhibitors: qHTS Assay for Rice alpha-Glucosidase at pH 5.0 (AID 997).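 Also: 0% = full activity with enzyme and -100% = basal without enzyme.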 The procedure, abridged: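 Rice alpha-glucosidase (4 nM final) with 400 uM 4-methylumbelliferyl-alpha-D-glucopyranoside in citrate buffer pH 5.0, 20 min at room temperature, stopped at pH 10; fluorescence 365/440 nm, compounds 0.7 nM–77 uM, AC50 from Hill fits.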
On the technique in general: The purpose of a counterscreen is to sort out artefacts and off-target activity.

Experiment [14] concerns the target Mitogen-activated protein kinase 10 (Mus musculus) (UniProt Q61831). The experiment in a line: JNK3 AlphaScreen Assay (AID 530; active = well fitted curve in either direction with a large enough effect, not every such curve was filed as active;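 also: kinase came from lysate of stimulated human HepG2 cells; signal reports phosphorylation of biotinylated GST-cJun 1-79 at Ser73 with 10 µM ATP; % is scaled to controls: 0 for no effect and ±100 for the full control effect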). Summed up:
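Pre-activated (IL-1β/TNFα) JNK3 in HepG2 lysates phosphorylates biotin-GST-cJun(1-79), 10 uM ATP; anti-phospho-cJun(Ser73) AlphaScreen read at room temperature, pH 7.6 Tris buffer. Compounds pre-incubated 15 min as titrations.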
(In Alpha technology, singlet oxygen from a donor bead excites a nearby acceptor bead.)

Experiment [15] concerns the target 3',5'-cyclic-AMP phosphodiesterase 4B (Homo sapiens) (UniProt Q07343). In words: qHTS Assay for Inhibitors of PDE-IV (AID 607; active = well fitted activation curve with a large enough effect in the main read-out, with a control signal flat, not every such curve was filed as active; also: % of control where 0% means no effect). Summed up:
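HEK293 ACTOne cells with CNG channel (1000/well), endogenous PDE4; membrane potential dye, compounds up to 22.9 uM final. Fluorescence Ex 535/Em 590; RO 20-1724 (100 uM final) as reference.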

The target of experiment [16] is Cytochrome P450 2C9 (Homo sapiens) (UniProt P11712). In words: qHTS Assay for Inhibitors and Substrates of Cytochrome P450 2C9 (AID 883). Also: % is scaled to controls: 0 for no effect and ±100 for the full control effect; nearly all actives have a fitted effect of over 60% in size. Summed up:
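Human CYP2C9 (10nM) with Luciferin-H at 100uM (its KM) in 25mM KPO4; compound preincubated 10 min at 37C, then NADPH regeneration for 60 min at 37C. Luciferin read by luminescence after detection reagent; normalized to 57uM sulphaphenazole as full inhibition.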

Experiment [17] in a line: qHTS Assay for Identification of Small Molecule Agonists for Thrombopoietin (TPO) Signaling Pathway (AID 917). Also: % is scaled to controls: 0 for no effect and ±100 for the full control effect. Summed up:
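Activators of TPO signaling were sought in murine Ba/F3 cells transfected with the human receptor, using a luciferase gene driven by the Glycoprotein IIb promoter; 24-hr compound exposure at 37 C alongside 26 pM TPO, in IL-3-free medium.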

In experiment [18] the target is Cytochrome P450 3A4 (Homo sapiens) (UniProt P08684). The experiment in a line: qHTS Assay for Inhibitors and Substrates of Cytochrome P450 3A4 (AID 884). Also: % is scaled to controls: 0 for no effect and ±100 for the full control effect; nearly all actives have a fitted effect of over 50% in size. Summed up: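 20 nM human CYP3A4 with 25 uM Luciferin-PPXE (at KM) in 200 mM KPO4, preincubated 10 min with compound; NADPH regeneration started a 60 min RT reaction. Luciferin detected by luminescence, normalized to 57 uM ketoconazole as full inhibition.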

The nature of experiment [19]: AP1 Signaling Pathway (AID 357; active = well fitted curve in either direction with a large enough effect, not every such curve was filed as active;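 also: ME-180 reporter cells stimulated with EGF at its EC50 level; % is scaled to controls: 0 for no effect and ±100 for the full control effect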). The conditions noted are these: ME-180 (cervical carcinoma) AP-1-bla reporter, EGF-induced, beta-lactamase ratio, 5 h; at 17.2 µM (top of the series) unless noted. Summed up:
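Read-out was the 460nm/530nm emission ratio (excitation 405nm) after CCF4 loading for 2.5 hours at room temperature. Cells carried an AP-1-driven beta-lactamase reporter, were stimulated with EC50 EGF plus compound for 5 hours, and AC50 values came from titrations.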

Unmarked numbers belong to inactive results. Inconclusive results are not listed. The source made the active and inactive calls. Unless noted, calls follow the shape of the dose curve; as a rule, active = well fitted curve in the direction sought with a large enough effect; inconclusive = small, poorly fitted or top-dose-only effect, or another doubt; inactive = no such curve, though single readings can be large; an effect the other way counts as inactive or inconclusive.

Sequence of Muscarinic acetylcholine receptor M1 (Rattus norvegicus) (P08482 whole entry, looked up): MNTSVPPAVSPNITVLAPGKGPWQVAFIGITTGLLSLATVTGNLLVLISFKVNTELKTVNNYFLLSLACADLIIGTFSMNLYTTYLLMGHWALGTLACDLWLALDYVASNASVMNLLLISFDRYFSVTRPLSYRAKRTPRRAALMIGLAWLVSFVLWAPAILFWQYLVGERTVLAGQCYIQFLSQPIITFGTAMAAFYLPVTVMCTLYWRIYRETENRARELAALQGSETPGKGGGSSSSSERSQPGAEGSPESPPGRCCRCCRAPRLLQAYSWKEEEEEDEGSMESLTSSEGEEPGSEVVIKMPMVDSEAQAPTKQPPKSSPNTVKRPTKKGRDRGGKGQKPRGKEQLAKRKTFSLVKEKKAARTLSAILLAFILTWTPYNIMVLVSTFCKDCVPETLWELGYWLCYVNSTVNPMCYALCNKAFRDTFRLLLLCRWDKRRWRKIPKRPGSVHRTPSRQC
Sequence of Alpha-galactosidase A (Homo sapiens) (P06280 whole entry, looked up): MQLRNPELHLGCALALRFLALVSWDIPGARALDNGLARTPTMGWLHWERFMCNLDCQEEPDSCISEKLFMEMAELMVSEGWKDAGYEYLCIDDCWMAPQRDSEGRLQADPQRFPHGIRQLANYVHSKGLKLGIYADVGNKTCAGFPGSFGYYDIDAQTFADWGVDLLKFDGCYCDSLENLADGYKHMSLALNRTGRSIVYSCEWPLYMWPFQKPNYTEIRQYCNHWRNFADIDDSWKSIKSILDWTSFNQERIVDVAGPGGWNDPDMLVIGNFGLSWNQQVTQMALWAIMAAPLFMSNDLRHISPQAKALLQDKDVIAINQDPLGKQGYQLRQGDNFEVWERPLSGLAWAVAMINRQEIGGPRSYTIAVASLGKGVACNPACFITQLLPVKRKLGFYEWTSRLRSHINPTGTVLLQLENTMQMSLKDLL
Sequence of Guanine nucleotide-binding protein G(i) subunit alpha-1 (Homo sapiens) (P63096 whole entry, looked up): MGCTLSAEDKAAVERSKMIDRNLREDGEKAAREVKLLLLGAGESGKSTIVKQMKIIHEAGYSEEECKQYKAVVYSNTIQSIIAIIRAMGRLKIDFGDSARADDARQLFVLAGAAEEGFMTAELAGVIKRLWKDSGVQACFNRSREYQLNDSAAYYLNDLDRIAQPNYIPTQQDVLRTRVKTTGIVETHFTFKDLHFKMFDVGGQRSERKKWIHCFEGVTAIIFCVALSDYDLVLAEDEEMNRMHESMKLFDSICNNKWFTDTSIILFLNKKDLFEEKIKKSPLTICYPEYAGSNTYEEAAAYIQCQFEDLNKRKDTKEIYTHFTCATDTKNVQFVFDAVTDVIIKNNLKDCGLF
Sequence of Pyruvate kinase (Leishmania mexicana) (Q27686 2-499 E452W): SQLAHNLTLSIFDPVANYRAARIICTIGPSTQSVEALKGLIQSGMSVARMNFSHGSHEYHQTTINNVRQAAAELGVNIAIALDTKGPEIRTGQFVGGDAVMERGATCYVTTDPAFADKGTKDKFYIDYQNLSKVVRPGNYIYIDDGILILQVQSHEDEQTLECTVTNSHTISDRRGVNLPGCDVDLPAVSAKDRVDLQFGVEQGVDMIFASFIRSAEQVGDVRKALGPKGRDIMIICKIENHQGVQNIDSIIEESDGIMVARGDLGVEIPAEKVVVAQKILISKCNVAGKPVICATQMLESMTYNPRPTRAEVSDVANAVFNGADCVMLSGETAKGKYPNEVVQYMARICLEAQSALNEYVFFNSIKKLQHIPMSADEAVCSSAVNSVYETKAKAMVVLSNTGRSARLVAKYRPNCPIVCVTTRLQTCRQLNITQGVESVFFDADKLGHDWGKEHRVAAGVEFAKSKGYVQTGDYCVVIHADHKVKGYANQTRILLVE
Sequence of Pyruvate kinase PKM (Homo sapiens) (P14618 whole entry, looked up): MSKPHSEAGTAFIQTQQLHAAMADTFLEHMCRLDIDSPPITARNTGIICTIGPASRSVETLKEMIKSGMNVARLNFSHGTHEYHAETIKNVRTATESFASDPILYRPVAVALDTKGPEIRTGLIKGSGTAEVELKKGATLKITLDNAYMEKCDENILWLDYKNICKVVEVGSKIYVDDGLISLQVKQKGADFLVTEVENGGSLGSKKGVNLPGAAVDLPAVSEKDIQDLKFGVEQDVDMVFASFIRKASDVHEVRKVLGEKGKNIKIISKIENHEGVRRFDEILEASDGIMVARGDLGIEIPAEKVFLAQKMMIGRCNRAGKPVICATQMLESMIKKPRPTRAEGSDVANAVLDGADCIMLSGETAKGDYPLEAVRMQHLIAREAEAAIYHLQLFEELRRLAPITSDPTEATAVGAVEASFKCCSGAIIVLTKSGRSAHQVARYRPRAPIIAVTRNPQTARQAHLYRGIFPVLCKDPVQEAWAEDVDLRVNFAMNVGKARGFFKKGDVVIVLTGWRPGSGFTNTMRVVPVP
Sequence of Cytochrome P450 1A2 (Homo sapiens) (P05177 whole entry, looked up): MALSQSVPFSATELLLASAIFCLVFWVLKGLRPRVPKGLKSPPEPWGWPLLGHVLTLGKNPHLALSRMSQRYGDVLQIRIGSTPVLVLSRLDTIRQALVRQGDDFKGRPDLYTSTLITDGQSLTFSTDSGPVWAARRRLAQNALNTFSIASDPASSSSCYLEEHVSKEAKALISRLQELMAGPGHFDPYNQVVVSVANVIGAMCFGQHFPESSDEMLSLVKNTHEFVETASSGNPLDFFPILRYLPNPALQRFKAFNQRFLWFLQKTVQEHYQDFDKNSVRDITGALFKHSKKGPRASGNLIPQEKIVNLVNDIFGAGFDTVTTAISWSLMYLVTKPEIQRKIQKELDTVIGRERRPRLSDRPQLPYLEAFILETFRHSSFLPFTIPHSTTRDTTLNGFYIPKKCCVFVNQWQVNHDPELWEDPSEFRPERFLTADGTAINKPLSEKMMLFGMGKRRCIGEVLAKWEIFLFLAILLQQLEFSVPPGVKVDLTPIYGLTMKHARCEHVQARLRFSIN
Sequence of 3',5'-cyclic-AMP phosphodiesterase 4B (Homo sapiens) (Q07343 whole entry, looked up): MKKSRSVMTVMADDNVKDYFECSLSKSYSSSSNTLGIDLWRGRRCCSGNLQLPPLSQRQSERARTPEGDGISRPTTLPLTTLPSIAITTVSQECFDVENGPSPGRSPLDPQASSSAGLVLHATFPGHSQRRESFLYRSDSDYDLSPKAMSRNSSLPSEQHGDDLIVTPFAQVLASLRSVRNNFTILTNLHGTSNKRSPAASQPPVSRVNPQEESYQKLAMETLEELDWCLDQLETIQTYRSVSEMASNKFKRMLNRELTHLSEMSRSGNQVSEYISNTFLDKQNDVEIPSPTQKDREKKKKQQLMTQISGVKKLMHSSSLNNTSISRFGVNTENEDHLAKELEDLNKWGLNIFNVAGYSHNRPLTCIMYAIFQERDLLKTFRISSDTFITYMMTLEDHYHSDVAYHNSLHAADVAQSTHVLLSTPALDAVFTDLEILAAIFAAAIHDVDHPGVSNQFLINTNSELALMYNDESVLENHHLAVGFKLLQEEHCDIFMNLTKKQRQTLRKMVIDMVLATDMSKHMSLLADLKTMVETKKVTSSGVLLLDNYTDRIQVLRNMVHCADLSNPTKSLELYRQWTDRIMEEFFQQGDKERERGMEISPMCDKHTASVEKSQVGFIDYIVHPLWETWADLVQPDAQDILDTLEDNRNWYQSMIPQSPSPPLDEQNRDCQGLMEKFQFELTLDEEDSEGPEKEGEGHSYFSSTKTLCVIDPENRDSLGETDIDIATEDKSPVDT

`CN1CCN([C@@H]2Cc3ccccc3Sc3ccc(Cl)cc32)CC1`: the Potency is 12.6 µM (active) in [1]; more than 46 µM in experiment [3]; more than 46 µM in [4]; 0.398 µM (active) in experiment [7]; 1.78 µM (active) in experiment [8]; 10 µM (active) in [9]. Further, in experiment [2], the activity, negative = inhibition is 2.01% [at 38 µM]. Also, the outcome in [5], in experiment [11], in experiment [12] and in experiment [13] was inactive. The Potency result in experiment [6] and in experiment [10] was “inactive” each time.

Regarding `CCCCCCCCCCCCCCCCCC(=O)O[C@H](CC(=O)O)C[N+](C)(C)C`, the Potency entry in experiment [1], in experiment [14], in [15], in experiment [16], in experiment [17] and in experiment [10] was “inactive” throughout. The activity, negative = inhibition in experiment [2] is -28.3% [at 38 µM]. Besides, the Potency was more than 46 µM in experiment [3], more than 46 µM in experiment [4] and 1 µM (active) in experiment [8]. Besides, the result in experiment [5], in experiment [11], in [12] and in [13] was inactive.

`C=CCN1CCc2c(cc(O)c(O)c2Br)[C@H](c2ccccc2)C1`: the Potency was 12.6 µM (active) in [1], more than 46 µM in experiment [3], more than 46 µM in experiment [4] and 20 µM (active) in [6]. The activity, negative = inhibition in [2] was 7.2% [at 38 µM]. In addition, the Potency result in [15], in experiment [18] and in [10] was “inactive” in each case. The outcome in [5], in experiment [11], in experiment [12] and in experiment [13] was inactive.

In the case of `CCOC(=O)NC(Nc1sc2c(c1C(=O)OC)CCN(C)C2)(C(F)(F)F)C(F)(F)F`, the activity change, negative = inhibition in experiment [19] is 12.1%. For the same compound, the Potency in [3] is more than 20.6 µM.

In the case of `CNCC[C@H](Oc1ccccc1C)c1ccccc1`, the Potency is 15.8 µM (active) in experiment [1], more than 46 µM in experiment [3], more than 46 µM in [4] and 11.2 µM (active) in experiment [8]. The activity, negative = inhibition in experiment [2] was -13.9% [at 38 µM]. For the same compound, the Potency entry in [14] and in experiment [10] was “inactive” in each case. For the same compound, the call in [5], in experiment [11], in [12] and in [13] was inactive.
